# Experimental data taken from ChEMBL document CHEMBL1157539, “Thousands of chemical starting points for antimalarial lead identification” (Nature, 2010).
# Tested on: Plasmodium falciparum
# Experiment: GSK_TCMDC: Inhibition of Plasmodium falciparum Dd2 in whole red blood cells, using parasite LDH activity as an index of growth. Test compounds present at 2uM
# Type: functional
row,Compound,Inhibition [%]
1,O=C(O)C(F)(F)F.O=C1CCCN1CCCNCc1cccc(-c2ccc(-c3nc4cc(C(F)(F)F)ccc4[nH]3)s2)c1,99
2,COc1ccc2nccc([C@@H](O)CN3CCC(NCc4cc5c(Cl)cccc5[nH]4)CC3)c2c1.O=C(O)C(=O)O,74
3,CCOc1c(OC)ccc2c1CCN(CCN1CCC(CNC(=O)c3ccc(-c4ccc(C#N)cc4)cc3)CC1)C2,61
4,Cc1cccn2c(=O)c3cc(C(=O)NC(C)c4ccccc4)c(=N)n(CCc4ccccc4)c3nc12 (stereo not drawn),82
5,N#Cc1ccc(N(CCOc2ccc(Cl)c(F)c2)Cc2ccccc2C(F)(F)F)cc1C(F)(F)F,43
6,COc1ccc(Oc2ccc(-c3c(O)cc(C)nc3C)cc2)cc1,88
7,CCC[C@@H]([C@@H](CC1CCCCC1)C(=O)N[C@H](C(=O)Nc1nccs1)[C@@H](C)OCc1ccccc1)N(O)C=O,99
8,COc1cc2[nH]c(-c3ccc(O)cc3)c(C)c(=O)c2c(OC)c1OC,94
9,COc1ccc2nccc([C@@H](O)CN3CCC(NC(=O)C(c4cc5ccccc5s4)N4CC(C)OC(C)C4)CC3)c2c1 (stereo partly drawn),44
10,CN(C)CCCOc1cccc(CCNCc2cccc(Oc3ccc(Cl)cc3)c2)c1.O=C(O)C(F)(F)F,67
11,O=C(Nc1cc(F)cc(F)c1)NC1CCN(CCCCCNC(=O)C2CC2c2ccc(Cl)c(Cl)c2)CC1 (stereo not drawn),6
12,COc1ccc(Nc2ncc3c(-c4ccc(NC(=O)c5cccc(C(F)(F)F)c5)cc4)c[nH]c3n2)cc1OC,30
13,Cc1cccc(NC(=O)Nc2ccc(I)c(OCCN(C)C)c2)c1C,17
